# Experimental data reported in PubChem BioAssay.
# The source made the active and inactive calls.
# Columns and labels:
# [1] = compound effects on lung adenocarcinoma cell viability – A549, calcein-AM fluorescence, 48 h, basal, profiling panel (AID 1162); conditions: higher = more signal
# [2] = compound effects on differentiated 3T3-L1 adipocyte viability – cell-based, 3T3-L1 adipocytes, calcein-AM fluorescence, 48 h, basal, profiling panel (AID 1163); conditions: 3T3-L1 adipocytes viability, higher = more signal
# [3] = compound effects on hepatocellular carcinoma cell viability – HepG2, calcein-AM fluorescence, 48 h, basal, profiling panel (AID 1164); conditions: higher = more signal
# [4] = compound effects on multiple myeloma cell viability – MM1S, calcein-AM fluorescence, 48 h, basal, profiling panel (AID 1165); conditions: higher = more signal
# [5] = calcein-AM signal in unstimulated myeloma cells – cell-based, calcein-AM fluorescence, 48 h, PK04 Diversity Set, profiling panel (AID 1166); conditions: RPMI8226 myeloma viability, higher = more signal;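 also: cells grown under basal conditions without added stimulus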
# [6] = JC-1 mitochondrial signal, unstimulated HepG2 cells – cell-based, JC-1 fluorescence, 24 h, 100 nL compound, profiling panel (AID 1167); conditions: HepG2 mitochondrial potential, higher = more signal
# [7] = JC-1 mitochondrial signal, unstimulated adipocytes – cell-based, JC-1 fluorescence, 3T3-L1 adipocytes, 24 h, 100 nL compound, profiling panel (AID 1168); conditions: JC-1 mitochondrial fluorescence, higher = more signal, called active from +8 up or from −8 down
# [8] = JC-1 mitochondrial signal, unstimulated myeloma cells – cell-based, JC-1 fluorescence, RPMI8226, 24 h, 100 nL compound, profiling panel (AID 1169); conditions: JC-1 mitochondrial potential fluorescence, higher = more signal
# [9] = JC-1 mitochondrial signal, unstimulated MM1S myeloma – cell-based, JC-1 fluorescence, 24 h, 100 nL compound, profiling panel (AID 1170); conditions: MM1S mitochondrial potential, higher = more signal
# [10] = resazurin metabolic signal in A549 cells – cell-based, resazurin fluorescence, 24 h, PK04 Diversity Set, profiling panel (AID 1171); conditions: A549 viability, higher = more signal, called active from +8 up or from −8 down
# Also: test concentration not given here.
SMILES,z-score [1],z-score [2],z-score [3],z-score [4],z-score [5],z-score [6],z-score [7],z-score [8],z-score [9],z-score [10]
COC(=O)[C@@]1(Cc2ccccc2)[C@H]2c3cc(C(=O)N(C)C)n(CCSC(=N)N)c3C[C@H]2CN1C(=O)c1ccccc1,-0.944,0.451,-1.11,-0.948,-1.07,0.121,-1.1 (inactive),-0.889,-0.656,-0.541 (inactive)
CCCC=C(CCC)[C@@H](NC(=O)c1ccc(C(F)(F)F)cc1)c1ccc(C(F)(F)F)cc1,-1.88,-0.0493,-0.751,-1.53,-3.65,4.85,0.216 (inactive),-0.235,-0.678,0.949 (inactive)
COc1ccc(CCNC(=O)[C@@H]2c3ccccc3C(=O)N(Cc3ccccc3OC)[C@H]2c2ccc(CO)cc2)cc1,0.41,-0.219,-0.147,-0.147,0.245,1.22,-0.822 (inactive),-0.167,-0.42,1.58 (inactive)
CC(C)C(CO)N1C(=O)[C@@H]2C3C(=O)OCCC/C=C\[C@H]3OC23C=CCN(Cc2ccccc2)C(=O)[C@@H]13 (stereo not given in full),0.214,-0.0826,0.728,0.441,-0.0976,0.161,0.256 (inactive),-0.687,0.942,0.777 (inactive)
C=CCOC(=O)[C@H]1[C@@H]2C(=O)O[C@@H](c3ccccc3)[C@@H](c3ccccc3)N2[C@@H](c2ccc(OCCOC(=O)[C@@H]3C[C@@H]4C(=O)N[C@@H](CCCCNC(C)=O)C(=O)N4[C@@H]3c3cccc(OCCO)c3)cc2)[C@]12C(=O)Nc1ccccc12,-0.389,0.585,-0.567,-0.0545,0.879,1.24,2.61 (inactive),-0.615,-0.966,-0.165 (inactive)
C=CC[C@@]1(C(=O)OC)N=C(c2ccc(OCCCO)cc2)O[C@@H]1c1ccccc1N=[N+]=[N-],-1.28,1.02,-0.361,-0.473,-3.03,1,0.645 (inactive),-0.983,0.0955,-1 (inactive)
C=CCN1C(=O)[C@]2(O[C@H](CCn3cc([C@H](O)c4ccccc4)nn3)[C@@H]([Si](C)(C)c3ccc(OC)cc3)[C@@H]2C)c2cc(NC(=O)c3ccc(OC)cc3)ccc21,0.268,0.37,-1.87,-2.74,-4.38,3.48,0.517 (inactive),-1.17,-1.39,-2.43 (inactive)
CCCCC(O)C1C=CC2C(=O)N(c3ccccc3)C(=O)C2N1Nc1ccc(C#N)cc1 (stereo not given),0.233,0.15,1.2,0.105,0.0528,-0.622,-1.19 (inactive),-0.0799,-0.0525,-0.151 (inactive)
O=C1O[C@@H](c2ccccc2)[C@@H](c2ccccc2)N2[C@@H](c3ccccc3OCCO)[C@]3(C(=O)Nc4ccc(C#CCCO)cc43)[C@@H](C(=O)NC[C@H](O)c3ccccc3)[C@H]12,-0.31,0.323,0.997,0.16,-0.0269,-1.16,0.00583 (inactive),-0.471,-0.596,0.682 (inactive)
C=C(COC)C(=O)CC[C@@H](OC(=O)c1ccccc1-c1ccccc1C(=O)O)c1ccc(OCCO)cc1,-0.25,1.27,-0.354,-3.06,-0.414,-1.05,-0.144 (inactive),-0.163,0.0435,-0.205 (inactive)
C=CCC(OC(C)=O)[C@@H]1[C@@H](N(Cc2ccc(-c3cccc(C(F)(F)F)c3)o2)C(=O)Cc2ccc(F)cc2)c2cc(OCCCO)ccc2N1C(=O)Cc1ccc2ccccc2c1 (stereo not given in full),-0.92,1.1,-0.0416,-1.7,-0.261,1.8,0.978 (inactive),-0.0117,0.0602,0.623 (inactive)
COc1ccc([Si](C)(C)[C@H]2[C@H](CC(=O)N3CCC[C@H]3CO)O[C@@]3(C(=O)N(Cc4ccc(N5CCCCC5=O)cc4)c4ccccc43)[C@@H]2C)cc1,-0.288,0.954,-0.531,-1.74,-3.5,3.5,-0.774 (inactive),-1.02,-0.184,-0.421 (inactive)
C[N+](C)(C)CCCC[C@@H]1NC(=O)[C@@H]2C[C@H](C(=O)NCc3ccc(F)cc3)[C@H](c3ccc(O)cc3)N2C1=O,0.993,-0.335,0.698,0.481,-0.114,1.62,-0.41 (inactive),-0.0248,-0.524,-0.0894 (inactive)
CO[C@H]1O[C@H](CO)[C@@H](OC(=O)Nc2ccccc2)[C@H](OC(=O)Nc2ccccc2)[C@H]1OC(=O)Nc1ccccc1,-1.27,0.416,-1.92,-0.77,-3.14,0.292,0.0293 (inactive),-0.77,-1.06,-3.04 (inactive)
COCCCNC(=O)[C@@]1(CCC(=O)OC(C)(C)C)COC(c2ccc(OCCCO)cc2)=N1,-0.487,0.129,-0.642,-1.43,-0.24,0.195,-1.05 (inactive),-0.438,0.012,2.45 (inactive)
CCCCCC1=C2CNC(CC(C)C)(C(=O)OC)C=C2C(C)C1=O (stereo not given),-0.659,-0.707,0.468,-0.227,-1.12,0.745,-1.21 (inactive),-0.324,-1.53,-0.683 (inactive)
C=CCOC(=O)[C@@H]1[C@H]2C(=O)O[C@H](c3ccccc3)[C@H](c3ccccc3)N2[C@H](c2ccc(OCCOC(=O)[C@H]3C[C@H]4C(=O)N5CCC[C@H]5C(=O)N4[C@H]3c3cccc(OCCO)c3)cc2)[C@@]12C(=O)Nc1ccc(I)cc12,-0.302,-0.506,-0.28,0.328,-0.0082,-2.08,0.667 (inactive),-0.16,-0.998,0.0981 (inactive)
CC(C)(C)N1CC=CC23O[C@@H]4/C=C\CCCOC(=O)C4[C@H]2C(=O)N(CCCO)[C@@H]3C1=O (stereo not given in full),-0.377,1.1,0.0723,-0.112,-0.0698,-0.794,0.822 (inactive),0.233,0.229,0.114 (inactive)
Cc1ccc(S[C@]2(C(=O)NCC(F)(F)F)CC(=O)N(Cc3ccccc3C(F)(F)F)[C@@H]2c2ccc(CO)cc2)cc1,-0.859,0.0909,-0.768,-1.04,0.0646,-0.523,0.0107 (inactive),0.0145,-0.594,0.413 (inactive)
COC(=O)[C@@]1(Cc2ccc(F)cc2)[C@H]2c3cc(C(=O)N(C)C)n(CCc4ccc(O)c(O)c4)c3C[C@H]2CN1C(=O)c1ccccc1,-0.681,-1.17,0.193,0.287,-0.238,0.86,0.243 (inactive),-0.672,-1.95,-0.238 (inactive)
O=C1C2C=CC(C(O)c3ccc([N+](=O)[O-])cc3)N(Nc3ccccc3F)C2C(=O)N1c1ccccc1 (stereo not given),-0.353,-0.923,-1.16,0.375,-0.958,-1.5,-2.27 (inactive),-0.268,-0.127,-0.364 (inactive)
COc1ccccc1CN1C(=O)c2ccccc2[C@](Cc2ccccc2I)(C(=O)NCC(C)C)[C@@H]1c1ccc(CO)cc1,1.26,0.297,2.05,-0.746,-0.458,1.41,-0.808 (inactive),-0.38,-0.257,0.41 (inactive)
CN(C)CCCNC(=O)[C@@H]1c2ccccc2C(=O)N(Cc2ccccc2C(F)(F)F)[C@H]1c1ccc(CO)cc1,1.42,0.747,1.13,0.353,1.09,2.98,-0.343 (inactive),0.188,-0.317,1.45 (inactive)
COCCCNC(=O)[C@@H]1c2ccccc2C(=O)N(Cc2ccc(OC(F)(F)F)cc2)[C@H]1c1ccc(CO)cc1,0.927,-0.704,0.198,-0.0583,0.317,1.75,-0.436 (inactive),-0.604,-0.29,0.469 (inactive)
CO[C@H]1O[C@H](CO)[C@@H](OC(=O)Nc2ccccc2-c2ccccc2)[C@H](OC(=O)Nc2ccccc2)[C@H]1OC(=O)Nc1ccccc1,-1.66,1.29,-1.74,-2.76,-3.36,-0.216,0.877 (inactive),-0.747,-0.558,-3.34 (inactive)
C=CCOC(=O)[C@H]1[C@@H]2C(=O)O[C@@H](c3ccccc3)[C@@H](c3ccccc3)N2[C@@H](c2ccc(OCCOC(=O)[C@@H]3C[C@@H]4C(=O)N[C@@H](CCCC[N+](C)(C)C)C(=O)N4[C@@H]3c3ccc(O)cc3)cc2)[C@]12C(=O)Nc1ccc(I)cc12,-0.717,-0.169,-0.457,-2.9,-1.43,-2,0.638 (inactive),-0.767,-0.879,0.281 (inactive)
O=C1O[C@H](Cc2ccccc2)[C@@H]2[C@H]3C=CCCC=C3CN2[C@H]1Cc1ccc(O)cc1,0.405,-0.276,0.146,-3.14,-0.148,-2.65,-0.639 (inactive),-1.05,-1.69,0.745 (inactive)
